From PubChem BioAssay (NCATS)
Results filed as inconclusive are left out. Calls of active or inactive are those of the source. Unless noted, the call rests on the fitted dose curve; in most records, active means well fitted curve in the direction sought with a large enough effect; inconclusive means small, poorly fitted or top-dose-only effect, or another doubt; inactive means no such curve, though single readings can be large; an effect the other way counts as inactive or inconclusive.

What was measured:
[1] = biological target: Aldehyde dehydrogenase, mitochondrial (Homo sapiens) (UniProt P05091); test: qHTS for Inhibitors of the Aldehyde Dehydrogenase Family (ALDH2) Validation screens (AID 2061302; active means well fitted inhibition curve with a large enough effect; title and protocol of this record describe different tests; further: potency means the concentration at half of the fitted maximal effect)
[2] = biological target: Aldehyde dehydrogenase, mitochondrial (Homo sapiens) (UniProt P05091); test: qHTS for Inhibitors of the Aldehyde Dehydrogenase Family (ALDH2) Confirmatory screens (AID 2061303; active means well fitted inhibition curve with a large enough effect; title and protocol of this record describe different tests; further: nearly all actives have a fitted effect of over 45% in size; further: potency means the concentration at half of the fitted maximal effect)
[3] = qHTS for Inhibitors of the Aldehyde Dehydrogenase Family (ALDH1A2, ALDH1A3, ALDH2, ALDH3A1) (AID 2061307); further: nearly all actives have a fitted effect of over 50% in size
[4] = biological target: Retinaldehyde dehydrogenase 3 (Homo sapiens) (UniProt P47895); test: qHTS for Inhibitors of the Aldehyde Dehydrogenase Family (ALDH1A3) Confirmatory screens (AID 2061311); further: nearly all actives have a fitted effect of over 60% in size; further: potency means the concentration at half of the fitted maximal effect
[5] = biological target: Retinal dehydrogenase 2 (Homo sapiens) (UniProt O94788); test: qHTS for Inhibitors of the Aldehyde Dehydrogenase Family (ALDH1A2) Confirmation screens (AID 2061314); further: nearly all actives have a fitted effect of over 65% in size; further: potency means the concentration at half of the fitted maximal effect
[6] = biological target: Aldehyde dehydrogenase 1A1 (Homo sapiens) (UniProt P00352); test: qHTS for Inhibitors of the Aldehyde Dehydrogenase Family (ALDH1A1) Confirmatory screens (AID 2061316); further: nearly all actives have a fitted effect of over 65% in size; further: potency means the concentration at half of the fitted maximal effect
[7] = biological target: Cellular tumor antigen p53 (Homo sapiens) (UniProt P04637); test: Primary qHTS for small molecule compounds that upregulate eGFP-tagged delta133p53alpha (in C-terminal) cells. (AID 2060324); further: potency means the concentration at half of the fitted maximal effect
Summary of the method: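 NCI-H358 cells with doxycycline-inducible D133p53a-eGFP (C-terminal tag), pre-induced 24 h with 100 ng/ml doxycycline, plated 800/well in doxycycline-free medium and treated 24 h at 37 °C with compound titrations. Cells were then fixed and Hoechst-stained, and GFP intensity was read by laser scanning cytometry.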

[8] = biological target: Retinaldehyde dehydrogenase 3 (Homo sapiens) (UniProt P47895); test: qHTS for Inhibitors of the Aldehyde Dehydrogenase Family (ALDH1A3) Validation screen (AID 2061312); further: on the % scale 0 is the no-effect control and ±100 the full control effect; nearly all actives have a fitted effect of over 45% in size
[9] = BET inhibitor-based combinations targeting novel dependencies in MECOM-rearranged (r) AML: OCI-AML3 cell line (AID 2202232); settings: Potency: OCI-AML3 viability; further: nearly all actives have a fitted effect of over 35% in size; further: potency means the concentration at half of the fitted maximal effect
Summary of the method: (§1)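 Here, 11-point titrations of each agent were applied to 500 seeded cells and incubated 48 hr; CellTiter-Glo signal, scaled against DMSO and empty wells, was integrated as AUC, then Z-scored within the individual line.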

[10] = BET inhibitor-based combinations targeting novel dependencies in MECOM-rearranged (r) AML: HNT-34 cell line (AID 2202234); further: nearly all actives have a fitted effect of over 35% in size; further: potency means the concentration at half of the fitted maximal effect
Summary of the method: (§2)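 Normalized to DMSO and empty-well controls, the luminescence data from CellTiter-Glo after 48 hr drug exposure were fitted across 11 concentrations. Reported metrics are area under the dose-response curve and its Z-transformed form.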

[11] = BET inhibitor-based combinations targeting novel dependencies in MECOM-rearranged (r) AML: UCSD-AML1 cell line (AID 2202235); further: nearly all actives have a fitted effect of over 40% in size; further: potency means the concentration at half of the fitted maximal effect
Summary of the method: as §2

[12] = BET inhibitor-based combinations targeting novel dependencies in MECOM-rearranged (r) AML: AML-191 cell line (AID 2202236; further: nearly all actives have a fitted effect of over 35% in size; further: potency means the concentration at half of the fitted maximal effect)
Summary of the method: as §1

[13] = BET inhibitor-based combinations targeting novel dependencies in MECOM-rearranged (r) AML: AML-194 cell line (AID 2202237; further: nearly all actives have a fitted effect of over 40% in size; further: potency means the concentration at half of the fitted maximal effect)
Summary of the method: as §1

[14] = biological target: Retinaldehyde dehydrogenase 3 (Homo sapiens) (UniProt P47895); test: qHTS for Inhibitors of the Aldehyde Dehydrogenase Family (ALDH1A3) Primary screen (AID 2061315);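 further: plate controls were DMSO vehicle for no effect and reference inhibitor for full effect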
[15] = BET inhibitor-based combinations targeting novel dependencies in MECOM-rearranged (r) AML: SET-2 cell line (AID 2202231); settings: SET-2 AML cells viability, CellTiter-Glo luminescence, 48 h; viability: active compounds read low, concentration not given here; further: nearly all actives have a fitted effect of over 35% in size; further: potency means the concentration at half of the fitted maximal effect;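 on viability: plate controls were DMSO treated cells for no effect and wells without cells for full effect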
Summary of the method: as §1

[16] = biological target: Aldehyde dehydrogenase, mitochondrial (Homo sapiens) (UniProt P05091); test: qHTS for Inhibitors of the Aldehyde Dehydrogenase Family (ALDH2) Primary screen (AID 2061308); further: nearly all actives have a fitted effect of over 55% in size; further: potency means the concentration at half of the fitted maximal effect
[17] = BET inhibitor-based combinations targeting novel dependencies in MECOM-rearranged (r) AML: MV-4-11 cell line (AID 2202233); further: nearly all actives have a fitted effect of over 45% in size; further: potency means the concentration at half of the fitted maximal effect
Summary of the method: as §2

Cellular tumor antigen p53 (Homo sapiens), sequence (P04637 whole entry, looked up): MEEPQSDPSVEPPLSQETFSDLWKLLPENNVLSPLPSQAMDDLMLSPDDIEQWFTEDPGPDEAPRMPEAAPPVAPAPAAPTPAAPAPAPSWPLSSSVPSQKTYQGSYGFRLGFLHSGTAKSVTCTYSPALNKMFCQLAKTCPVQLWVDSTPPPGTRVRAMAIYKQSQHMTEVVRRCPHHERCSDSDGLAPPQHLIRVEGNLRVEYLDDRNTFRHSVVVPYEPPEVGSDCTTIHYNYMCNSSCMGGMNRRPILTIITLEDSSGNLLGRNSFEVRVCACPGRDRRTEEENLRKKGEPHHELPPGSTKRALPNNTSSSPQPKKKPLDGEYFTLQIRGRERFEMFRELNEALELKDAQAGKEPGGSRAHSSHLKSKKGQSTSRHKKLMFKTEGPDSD

COCC(=O)O[C@]1(CCN(C)CCCc2nc3ccccc3[nH]2)CCc2cc(F)ccc2[C@@H]1C(C)C
inactive: Potency [1] | Potency [2] | Potency [3] | Potency [4] | Potency [5] | Potency [6]

Nc1ncn([C@@H]2O[C@H](CO)[C@@H](O)[C@H]2O)c(=O)n1
active: Potency [7] 21.3 µM | Potency [9] 5.9 µM | Potency [10] 4.68 µM | Potency [11] 4.68 µM | Potency [12] 5.25 µM | Potency [13] 16.6 µM
inactive: Potency [1] | Potency [8]

CCN(CC)CCNC(=O)c1ccc(N)cc1
inactive: Potency [1] | Potency [2] | Potency [3] | Potency [4] | Potency [8] | Potency [5] | Potency [14] | Potency [6]

COc1cc(-c2coc3cc(OCc4ccccc4)c(OC)c(O)c3c2=O)cc(O)c1OC
inactive: Potency [1]

O=C1CCc2cc(OCCCCc3nnnn3C3CCCCC3)ccc2N1
inactive: Potency [1] | Potency [9] | Potency [10] | Potency [11] | Potency [12] | Potency [13]
active: Potency [2] 0.631 µM | Potency [4] 0.631 µM | Potency [5] 7.94 µM

CC(C)(C)OC(=O)N1CCN(c2ccc(NCc3ccc(-c4ccc(C#N)cc4)o3)cn2)CC1
inactive: Potency [14]
active: Potency [1] 0.398 µM | Potency [2] 0.0357 µM | Potency [3] 6.31 µM | Potency [4] 7.08 µM | Potency [6] 2.25 µM

O=c1c(-c2ccc(O[C@@H]3O[C@H](CO)[C@@H](O)[C@H](O)[C@H]3O)cc2)coc2cc(O)cc(O)c12
inactive: Potency [1]

COc1ccc(Cc2nccc3cc(OC)c(OC)cc23)cc1OC
active: Potency [15] 11.8 µM | Potency [9] 8.33 µM | Potency [10] 5.9 µM | Potency [11] 8.33 µM
inactive: Potency [7]

CCOC(=O)C1CCN(c2ccc(NCc3ccc(-c4ccc(C#N)cc4)o3)cc2)CC1
active: Potency [1] 0.355 µM | Potency [2] 0.0355 µM | Potency [3] 0.634 µM | Potency [4] 7.08 µM | Potency [5] 31.6 µM | Potency [6] 7.98 µM
inactive: Potency [16]

CN1Cc2sccc2C(c2ccc(O)c(O)c2)C1 (stereo not given)
inactive: Potency [1] | Potency [2] | Potency [3] | Potency [5]

CC(C)(C)OC(=O)N1CCN(c2ncc(NCc3ccc(-c4ccc(C#N)cc4)o3)cn2)CC1
inactive: Potency [14]
active: Potency [1] 0.224 µM | Potency [2] 0.1 µM | Potency [3] 0.283 µM | Potency [16] 0.1 µM | Potency [4] 25.1 µM | Potency [5] 12.6 µM

N#Cc1ccc(-c2ccc(CNc3ccc(N4CCC(C#N)CC4)cc3)o2)cc1
inactive: Potency [14]
active: Potency [1] 0.631 µM | Potency [2] 0.1 µM | Potency [3] 1.27 µM | Potency [16] 0.1 µM | Potency [4] 7.94 µM | Potency [6] 5.04 µM

O=C1NC(=O)/C(=C/c2ccc(-c3ccc(F)cc3O)o2)S1
inactive: Potency [1]

CCCCN(CCCC)CC(O)c1cc(Cl)cc2c1-c1ccc(Cl)cc1/C2=C/c1ccc(Cl)cc1 (stereo not given)
inactive: Potency [7] | Potency [1] | Potency [8] | viability [15] 104% | Potency [17] | Potency [10] | Potency [11] | Potency [12] | Potency [13]

CC(C)(C)OC(=O)N1CCN(c2cnc(NCc3ccc(-c4ccc(C#N)cc4)o3)cn2)CC1
active: Potency [1] 0.316 µM | Potency [2] 0.355 µM | Potency [3] 3.18 µM | Potency [4] 11.3 µM | Potency [5] 1.79 µM | Potency [6] 4.49 µM
inactive: Potency [14]

N[C@H](C(=O)O)[C@H](O)C(=O)O
inactive: Potency [1] | Potency [2] | Potency [3] | Potency [4] | Potency [6]

O=c1c(-c2ccc(O)cc2)coc2cc(O[C@@H]3O[C@H](CO)[C@@H](O)[C@H](O)[C@H]3O)cc(O)c12
inactive: Potency [1]

Cc1cc(C(C)(C)C)cc(C)c1CC1=NCCN1
inactive: Potency [7] | Potency [1] | Potency [8] | Potency [13]
active: Potency [17] 18.6 µM

CCN1/C(=C/C(C)=O)Sc2ccc(OC)cc21
active: Potency [10] 18.6 µM | Potency [12] 8.33 µM
inactive: Potency [7] | Potency [1] | Potency [8] | viability [15] 93.6%

CC(C)(C)OC(=O)N1CCN(c2cnc(NCc3ccc(-c4ccc(C#N)cc4)o3)nc2)CC1
active: Potency [1] 1.12 µM | Potency [2] 2.24 µM | Potency [3] 5.65 µM | Potency [4] 15.8 µM | Potency [5] 8.96 µM | Potency [6] 10.1 µM
inactive: Potency [14]

O=C1NC(=O)c2cc(Nc3ccccc3)c(Nc3ccccc3)cc21
inactive: Potency [8]
active: Potency [7] 30.1 µM

CC(C)NCC(O)c1ccc(O)c(O)c1 (stereo not given)
inactive: Potency [1] | Potency [2] | Potency [3] | Potency [4] | Potency [8] | Potency [5] | Potency [6] | viability [15] 106% | Potency [9] | Potency [17] | Potency [10] | Potency [11] | Potency [12] | Potency [13]

COc1cc2nc(N(C)CCCNC(=O)C3CCCO3)nc(N)c2cc1OC (stereo not given)
inactive: Potency [1]

COc1ccc(-c2coc3cc(O[C@@H]4O[C@H](CO)[C@@H](O)[C@H](O)[C@H]4O)ccc3c2=O)cc1
inactive: Potency [1]

Cc1cn([C@H]2CC(N=[N+]=[N-])[C@@H](CO)O2)c(=O)[nH]c1=O (stereo not given in full)
inactive: Potency [1] | Potency [8]
